Experimental data published in PubChem BioAssay (NCI).
The panel holds about 83,000 compounds, 20% with a hit somewhere; the sample as a whole holds those more often.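 Method: cells in 96-well plates; compound added at one concentration; 48 h incubation; percent growth measured; values under 10 scored active.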 A number with no mark means an inactive call. The source made the active and inactive calls.

These compounds were tested on HCC-2998 colon (assay: NCI-60 one-dose screen, 48 h (100 = growth as untreated, 0 = no growth, -100 = all killed)). Conditions: 10 µM unless noted.

| SMILES | growth |
| --- | --- |
| CC(Br)C(O)c1cc2c(cc1Br)OCO2 (configuration not stated) | 111% |
| OC1CC2c3ccccc3C1c1ccccc12 (configuration not stated) | 108% |
| Cc1cc(C)c(S(=O)(=O)N2CCN(c3cc4c(cc3F)c(=O)c(C(=O)O)cn4C3CC3)CC2)c(C)c1 | 47.7% |
| O=C(c1ccccc1)C(Cl)C(Cl)c1ccccc1 (configuration not stated) | 98.1% |
| Cc1sc2nc(CSc3nnc(-c4ccco4)o3)[nH]c(=O)c2c1C | 124% |
| CCCCCCCCCCCCCCCCCCOc1cccc(CCOP(=O)(O)OCC[N+](C)(C)C)c1 | 82.5% |
| C=CCOc1ccc(/C(O)=C2\C(=O)C(=O)N(c3nccs3)C2c2ccccc2F)cc1 (configuration not stated) | 107% |
| CC/C(=C(\c1ccc(O)cc1)c1ccc(OCCN(C)CCN(C)C(=O)CCC(=O)c2c(C)[nH]c(/C=C3\N=C(c4ccc[nH]4)C=C3OC)c2C)cc1)c1ccccc1 | 92.2% |
| Cc1ccc(Oc2nc3ccccc3cc2-c2nnc(Cn3c(COc4ccccc4)nc4ccccc43)o2)cc1 | 64.5% |
| CCOC(=O)c1cc(/C(=N\O)c2cc(OC)c(OC)c(OC)c2)n2cc(C)cc(C)c12 | 67.5% |
| NC(=O)NNC(=O)c1ccccc1 | 107% |
| O=c1c2cccc3c(Nc4ccc(F)cc4)ccc(c32)c2nc3ccccc3n12 | 76.1% |
| C=C1C(=O)O[C@H]2[C@H]1CC/C(COC(=O)NCc1cc(OC)c(OC)c(OC)c1)=C\CC[C@@]1(C)O[C@@H]21 | 101% |
| Cc1cc(C(=O)O)c(N)c(C)n1 | 111% |
| Cc1ccc(Nc2ncnc3c2sc2ncccc23)cc1 | 103% |
| O=C1CCC(=O)N1Cc1ccccc1 | 101% |
| COc1ncc(-c2ccc3ncnc(Nc4cccc(Cl)c4)c3c2)cc1NS(=O)(=O)C1CC1 | 59.9% |
| O=C(Nc1ccc(I)cc1)c1cccc([N+](=O)[O-])c1O | 19.9% |
| COc1cc(NC(=O)CCl)ccc(=O)c1 | 105% |

| SMILES | growth |
| --- | --- |
| COc1ccc(/C=C/c2nc(N3CCOCC3)c3nc(Cl)c(Cl)cc3n2)cc1OC | 103% |
| CCCCCCCC/C=C\CCCCCCCCOc1ccccc1CCOP(=O)(O)OCC[N+](C)(C)C | 74.3% |
| COC(=O)c1ccc(C)cc1 | 109% |
| COc1ccc(/C(=N/O)c2cc(OC)c(OC)c(OC)c2)c(OC)c1N | 73.4% |
| COc1ccc(C2CC(=O)Nc3c2c(C)nn3-c2nc3ccccc3[nH]2)cc1OC (configuration not stated) | 96.5% |
| C=C1C(=O)O[C@H]2[C@H]1CC/C(COC(=O)NCCc1cccc(OC)c1)=C\CC[C@@]1(C)O[C@@H]21 | 83.5% |
| COc1ccc(-c2cn[nH]c2-c2cc(OC)c3c(c2)OCCO3)cc1 | 25.3% |
| CCN(Cc1ccccc1)c1ccc(SC#N)cc1 | 94.1% |
| Cc1ccc2c(c1)C(C)Cc1c(ncnc1-n1cnc3ccccc31)N2C (configuration not stated) | 17.4% |
| Cc1nc2sccn2c1-c1csc(Nc2ccccc2Cl)n1 | 63.8% |
| C=CCc1cc(Cl)cc2c(OC(C)=O)c(C(C)=O)c(-c3ccccc3)nc12 | 118% |
| Cc1nc2scc(-c3ccccc3)n2c(=O)c1CCO | 112% |
| COc1ccc(/C=C\c2cc(OC)c(OC)c(OC)c2)c(NS(=O)(=O)c2ccc(C(C)(C)C)cc2)c1O | 19.5% |
| CCCCCCOc1ccc(C2(Cl)c3ccccc3N(C)c3ccccc32)cc1 | 59.8% |
| CC(C)C[C@H](NC(=O)[C@H](Cc1ccccc1)n1ccc(N2CCCCC2)cc1=O)B(O)O | -36.9% (active) |
| Cc1ccccc1C(=O)c1ccccc1C(=O)O | 105% |
| CC1CCc2c(sc(NC(=O)CSc3nnc4ccccn34)c2C(N)=O)C1 (configuration not stated) | 105% |
| COc1ccc2c(c1)C=CC(C#N)N2C(=O)c1ccccc1 (configuration not stated) | 18.6% |
